According to PubChem BioAssay AID504408 (Broad Institute, 2011):
The campaign covered roughly 300,000 compounds. About 5,200 (1.7%) were called active.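 How the source made its calls: active means mean replicate activation of at least 50% with a set share of replicates each reaching 50%; inconclusive means only one of those two conditions met; inactive means mean below 50% and too few replicates reaching it.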 Only a selection was taken, and actives are over-represented in it overall.

Test: HSF-1 activators, primary screen, NIH3T3-HGL cells, MG132 stress, luminescence, single point (AID 504408);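 further: 0% = median of the neutral control wells and 100% = twice that signal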
Details: NIH3T3-HGL HSF-1 luciferase reporter, MG132, 8 h; at 9 µM; stronger effect = higher value; 100% = twice DMSO control signal

Structure (SMILES)	activation
CC(C)c1ccc(S(=O)(=O)N2CCN(C(=O)CN3C(=O)NC(C)(c4ccccc4)C3=O)CC2)cc1 (configuration not stated)	-9.21% (inactive)
Cc1ccc(NNC(=O)c2c(F)cccc2Cl)cc1Cl	0.438% (inactive)
O=C(Nc1nc(-c2ccco2)c(-c2ccco2)s1)c1ccco1	70.1% (active)
CCc1noc(C)c1C(=O)NNC(=O)c1ccc(F)cc1	7.94% (inactive)
CCN(C(=O)CSc1nnc(-c2ccc(OC(F)F)cc2)n1N)C1CCS(=O)(=O)C1 (configuration not stated)	-15.1% (inactive)
Cc1cc(NC(=O)C(C)N2C(=O)c3ccccc3S2(=O)=O)no1 (configuration not stated)	-3.5% (inactive)
COC(=O)CSc1nc(C)c2ccc(OC)cc2n1	17.7% (inactive)
CC1=NNC(=O)C1Cc1c(Cl)cccc1Cl (configuration not stated)	8.87% (inactive)
Cc1ccc(-c2nnn(CC(=O)N(Cc3ccco3)C(C(=O)NC(C)(C)C)c3ccncc3)n2)o1 (configuration not stated)	10.4% (inactive)
CN(C1CCS(=O)(=O)C1)S(=O)(=O)c1ccc2ccccc2c1 (configuration not stated)	-4.34% (inactive)
Cc1nnnn1/C(=C\c1ccccc1)C(=O)OCC(=O)N1CC2(C)CC1CC(C)(C)C2 (configuration not stated)	82.4% (active)
O=C(NCCC1CCCCN1S(=O)(=O)c1ccc(F)cc1)C(=O)NC1CC1 (configuration not stated)	3.8% (inactive)
CCOC(=O)C1=C(CN2CCc3ccccc32)NC(=O)NC1c1cccc([N+](=O)[O-])c1 (configuration not stated)	39.3% (inactive)
COc1ccccc1C(=O)NCCC(=O)NN1C(=O)NC2(CCCCC2)C1=O	-5.35% (inactive)
O=C(c1ccc(Cl)cc1)c1cnc(Nc2ccccc2)s1	34.7% (inactive)
Cc1ccccc1-n1nnc2c(=O)oc3ccccc3c21	105% (active)
CC1CCN(C2=NC(=O)/C(=C/c3ccc(O)cc3)S2)CC1	8.53% (inactive)
Cn1cccc1C(=O)OCC(=O)c1ccc(Br)s1	-97.9% (inactive)
O=C(CSc1nnc(-c2c[nH]c3ccccc23)n1-c1ccc(F)cc1)NCc1ccco1	58.5% (active)
CCOc1ccc(S(=O)(=O)NCCC(=O)N2CCCCCCC2)cc1	4.97% (inactive)
O=C(CNC(=O)c1cc2c(s1)CCC2)Nc1ccccc1Br	14.7% (inactive)
Nn1cnnc1N/N=C/c1cc([N+](=O)[O-])c(Cl)cc1Cl	56.4% (active)
Cc1onc(-c2ccccc2Cl)c1C(=O)N(Cc1ccc(N(C)C)cc1)C(C)C	8.27% (inactive)

Structure (SMILES)	activation
COc1cccc(NC(=S)NCc2ccco2)c1	19.7% (inactive)
CC(C)n1c(COc2ccccc2)nc2ccccc21	12.3% (inactive)
CCN(CC)CCn1c2c(c(SCC(=O)Nc3ccc(C(C)C)cc3)nc1=O)CCC2	8.29% (inactive)
CCOC(=O)C1=C(c2ccccc2)NC(=O)NC1c1cc(OCC)c(O)c([N+](=O)[O-])c1 (configuration not stated)	29.6% (inactive)
CCCCn1c(N)c(N(CC)C(=O)c2ccc(N(C)S(=O)(=O)c3ccc(C)cc3)cc2)c(=O)[nH]c1=O	-9.17% (inactive)
Cc1ccc(S(=O)(=O)N2CCN(C(=O)c3ccccc3-c3nc4ccccc4s3)CC2)c(C)c1	-2.98% (inactive)
O=C(Nc1ccc(Br)cn1)c1ccc([N+](=O)[O-])o1	131% (active)
Cc1ccc(NC(=O)c2csc3c2CCCC3)cc1	59.9% (active)
CCCCN(C1CCS(=O)(=O)C1)S(=O)(=O)c1ccc(C(C)C)cc1 (configuration not stated)	0.442% (inactive)
Cc1ccc(NC(=O)c2cnc(SCC(=O)NCC3CCCO3)n(C)c2=O)cc1 (configuration not stated)	7.91% (inactive)
Cc1cccc(NC(=O)C2CCCN(C(=O)NCc3ccccc3)C2)c1C (configuration not stated)	23.5% (inactive)
Cn1c(=S)sc2ccc3ccccc3c21	-1.53% (inactive)
Cc1ccc(-c2cn3cc([N+](=O)[O-])ccc3n2)cc1	29.6% (inactive)
O=C(Nc1ccc(Cl)cn1)c1ccc2c(c1)OCCO2	9.46% (inactive)
Cc1c(C(N)=O)sc2ncn(CCOc3ccccc3)c(=O)c12	58.5% (active)
Cn1c2ccccc2c(=O)c2c(=O)n(Cc3ccco3)c(COc3ccccc3)nc21	17.1% (inactive)
CC(=O)Nc1ccc(Nc2nc3c(S(=O)(=O)c4ccc(C)c(C)c4)nnn3c3ccccc23)cc1	74.4% (active)
CC(C)C(=O)OCC(=O)Nc1ccc2c(c1)CCC2	41.4% (inactive)
CCOc1ccc(NC(=S)N2CCCCCC2)cc1	65.8% (active)
O=C1C=C(c2ccc(Cl)cc2)C(=O)N1Nc1ccccc1	82% (active)
Cc1cccc(C(=O)OC(C)C(=O)NC2CCCc3ccccc32)c1O (configuration not stated)	-1.67% (inactive)
O=C(c1ccc(Cl)c(S(=O)(=O)N2CCCCC2)c1)N1CCCCCC1	-11.6% (inactive)
Cc1ccc(C2=NN(C(=O)CSc3nc(N)cc(N)n3)C(c3ccco3)C2)cc1 (configuration not stated)	22.7% (inactive)

Structure (SMILES)	activation
CCOc1ccc(NC(=S)N2CCC(N(C)CC3CCCO3)CC2)cc1 (configuration not stated)	-6.15% (inactive)
CN(C(=O)CSc1nnc(-c2c[nH]c3ccccc23)o1)C1CCS(=O)(=O)C1 (configuration not stated)	20.1% (inactive)
Cc1nn(-c2ccccc2)c(Cl)c1/C=C/C(=O)c1ccc(O)cc1	76.9% (active)
COc1ccc(C2CC(c3cccs3)=NN2C(=O)CCC(=O)O)cc1OC (configuration not stated)	-17.8% (inactive)
COc1ccc(C(=O)OCC(=O)c2ccc(Cl)s2)c(OC)c1OC	3.84% (inactive)
O=C(CSc1n[nH]c(-c2cccs2)n1)N1CCCCC1	-14% (inactive)
Brc1ccccc1C1N=C(c2ccccc2)NO1 (configuration not stated)	9.38% (inactive)
Cc1cc(O)c(Sc2ccccc2)c(=O)o1	-2.42% (inactive)
COc1cc(C(=O)OCc2ccc([N+](=O)[O-])cc2)cc(OC)c1OC	12.4% (inactive)
Cc1ccc(-c2cc(C(=O)N/N=C/C=C/c3ccco3)c3ccccc3n2)cc1C	-41.2% (inactive)
CCn1c(COc2ccc(OC)cc2)nnc1SCC(=O)Nc1cc(OC)ccc1OC	19.9% (inactive)
CCN(C(=O)COC(=O)/C=C/c1nc2ccccc2s1)C1CCS(=O)(=O)C1 (configuration not stated)	16.8% (inactive)
Cc1cc(CO)nn1-c1ccc([N+](=O)[O-])cc1	-10.6% (inactive)
Cc1cc(C)cc(N(CC(=O)NCCSCc2ccco2)S(C)(=O)=O)c1	9.37% (inactive)
O=C(/C(=C/c1cccc(Cl)c1)c1nc2ccccc2[nH]1)c1ccccc1	199% (active)
Cc1cc(NC(=O)c2ccccc2C)no1	26.1% (inactive)
Cc1ccc(S(=O)(=O)CCC(=O)OCC(=O)N(C)C2CCS(=O)(=O)C2)cc1 (configuration not stated)	2.33% (inactive)
Cc1cccc(C(=O)NCC(=O)OCC(=O)N2CC3(C)CC2CC(C)(C)C3)c1 (configuration not stated)	15.9% (inactive)
COc1ccc(O[C@H]2C=C[C@@H](c3ccccc3)O[C@@H]2CO/N=C/C[C@@H]2C=C[C@H](OC(C)=O)[C@@H](COC(C)=O)O2)cc1	-4.12% (inactive)
CCCn1c(CCNc2nc(-c3ccc(OC)cc3)cs2)nc2ccccc21	3.73% (inactive)
CCOc1ccc(NC(=O)CSc2nc3ccccc3c(=O)n2Cc2cccs2)cc1	-10.7% (inactive)
Cc1cccn2c(=O)nc(SCC(=O)NCc3ccccc3Cl)nc12	0.293% (inactive)
CCCCN(C(=O)CSCC(=O)Nc1ccc(OC)cc1)c1c(N)n(CCC)c(=O)[nH]c1=O	-4.27% (inactive)

Structure (SMILES)	activation
Cc1ccc(C(=O)CN2C(=O)NC3(CCc4ccccc43)C2=O)c(C)c1 (configuration not stated)	0.629% (inactive)
CC(NC(=O)c1ccccc1F)c1cccc2ccccc12 (configuration not stated)	-4.26% (inactive)
CC1(C)O[C@@H]2CC3C4C[C@H](F)C5=CC(=O)C=CC5(C)C4C(O)CC3(C)[C@]2(C(=O)CO)O1 (some centres not stated)	-43.8% (inactive)
Cc1cc(Nc2ccc(Br)cc2)nc2ccccc12	0.857% (inactive)
Cc1ccc(C)c(NC(=O)COC(=O)Cn2c(C)csc2=O)c1	-8.55% (inactive)
Brc1ccc2nc(N3CCCC3)sc2c1	68.3% (active)
CCOC(=O)C1C(=O)NC(N2CCN(c3ccccc3)CC2)=NC1c1ccco1 (configuration not stated)	-4.78% (inactive)
CCOc1cc(/C=C2\SC(N3CCCCC3)=NC2=O)ccc1O	34.2% (inactive)
CNc1nc(-c2ccccc2)cc(-c2ccccc2)n1	74.1% (active)
COc1ccc(S(=O)(=O)NCC(c2ccco2)N2CCOCC2)cc1 (configuration not stated)	-18.5% (inactive)
COc1ccc(NS(=O)(=O)c2ccc(C)c(C(=O)NNC(=O)c3csc(N4CCOCC4)n3)c2)cc1	4.38% (inactive)
Cc1ccc(S(=O)(=O)N(Cc2cccc([N+](=O)[O-])c2)C(=O)N2CCN(C)CC2)cc1	17.1% (inactive)
COc1ccc(-c2c(C#Cc3ccccc3)c3ccccc3n2C)cc1	64.2% (active)
Cc1ccc(-c2csc(NC(=O)C3=COCCO3)n2)cc1C	31.4% (inactive)
CCc1nnc(SCc2cccc(F)c2)nc1CC	-33.8% (inactive)
N#Cc1ccc(-c2ccc(Cl)cc2)nc1Oc1ccc(F)cc1	82.1% (active)
COc1ccc(S(=O)(=O)N2CCCCC2)cc1NC(=O)COc1ccccc1	4.76% (inactive)
Cc1cc(/C=N/Nc2ccc([N+](=O)[O-])cn2)c(C)n1-c1cccc(C(=O)O)c1	2.82% (inactive)
CC(C)(C)N1C(=O)[C@H]2[C@@H](c3ccc(Br)cc3)N3C(=O)N(c4cccc(Cl)c4)C(=O)[C@@]3(C)[C@H]2C1=O	-6% (inactive)
O=C(COc1ccc(Cl)cc1)Nc1ccccc1CO	3.44% (inactive)
COc1ccc(C(=O)NCC(c2ccco2)N2CCc3ccccc32)cc1OC (configuration not stated)	2.97% (inactive)
Cc1ccc(S(=O)(=O)N(C)C)cc1NC(=O)COC(=O)c1c(C)noc1C	63.2% (active)
Cc1ccc(C(=O)NC2CCCC(C)C2C)cc1S(=O)(=O)N1CCCCC1 (configuration not stated)	2.09% (inactive)
